Source: PubChem
An excerpt weighted towards active compounds, which were near 0.97% of everything screened.
NOD2-RIPK2 inh: blocks binding of human NOD2 to RIPK2. O43353. CHO BLA complementation NOD2-RIPK2, CCF4 ratio. inhibition, % at 4.98 µM. 0.38% of 360,000 active; in the data active = inhibition above about 21%;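 also: 0% = vehicle only and 100% = reference blocker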
A1 inh: inhibitors of the anti-apoptotic protein A1, read as caspase activation | AID 2462 | caspase activation, % (test concentration not listed) | 0.066% of 330,000 active | MEF A1-2A-BIM cells, Caspase-Glo 3/7 luminescence, 3 h; percent of clofoctol response, vehicle zero;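 active = over half of replicate activation scores above 10%, or exactly half above 10 with the replicate mean above 10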
TLR9-MyD88 block: inhibitors of human TLR9-MyD88 binding | 0.21% of 340,000 active | Q9NR96+Q99836 | CHO BLA complementation TLR9-MyD88, CCF4 FRET ratio | inhibition, % at 4.98 µM | AID 504734;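 active = inhibition above the mean over all tested compounds plus 3 SD, cut at about 21% in these data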;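 also: 0% = DMSO only wells and 100% = clavulanate BLA inhibitor control wells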
Beta2AR agonist: activates human beta-2 adrenergic receptor causing internalization; Am2.2-beta2AR cells, FAP receptor internalization, flow cytometry; response, % (test concentration not listed); 0.43% of 340,000 active; AID 504454;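 active = response above a set limit, near 3 SD of response in nonfluorescent compounds, cut at about 42% in these data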
Target sequence (P07550 whole entry, looked up): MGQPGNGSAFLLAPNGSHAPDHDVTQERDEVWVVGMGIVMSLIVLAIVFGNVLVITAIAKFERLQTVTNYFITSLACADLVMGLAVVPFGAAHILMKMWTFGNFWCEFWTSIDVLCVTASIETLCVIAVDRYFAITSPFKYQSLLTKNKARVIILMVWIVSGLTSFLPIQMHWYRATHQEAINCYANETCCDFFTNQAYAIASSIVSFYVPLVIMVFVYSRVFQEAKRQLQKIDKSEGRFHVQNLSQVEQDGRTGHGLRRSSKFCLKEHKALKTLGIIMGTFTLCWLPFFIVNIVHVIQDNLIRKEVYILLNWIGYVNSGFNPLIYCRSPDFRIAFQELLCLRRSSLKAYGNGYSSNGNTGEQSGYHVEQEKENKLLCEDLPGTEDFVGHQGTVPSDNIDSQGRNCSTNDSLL
TLR4 MyD88 comp: inhibitors of human TLR4-MyD88 binding; O00206+Q99836; HeLa CL3-4 TLR4/MyD88 BLA complementation, FRET ratio; inhibition, % at 8.4 µM; 0.18% of 200,000 active; AID 861; in the data active = inhibition above about 25%;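 also: 0% = vehicle and 100% = reference inhibitor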
NTR1 ag: agonists of human neurotensin receptor NTR1. P30989. NTR1-U2OS beta-arrestin-GFP spot imaging, agonist mode. activation, % at 20 µM. 0.17% of 330,000 active. AID 493036;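 active = activation at or above 40% of the spot to cytoplasm intensity ratio, with at least 20 cells analyzed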;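 also: 0% = DMSO without peptide and 100% = 100 nM NTR1 peptide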
NTR1 ag conf: NTR1 (human) agonism, confirmed; shares compounds with NTR1 ag; NTR1-U2OS beta-arrestin-GFP translocation imaging; activation, % at 20 µM; 38% of 480 active;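 active = mean activation at 20 µM of at least 40%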;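 also: 0% = DMSO without peptide and 100% = 100 nM NTR1 peptide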
Active calls of the source: *.

Results for O=c1c2ccccc2c(C=Nc2ccc(O)cc2)c(O)n1Cc1ccccc1 ?
NOD2-RIPK2 inh: -1; A1 inh: -1; TLR9-MyD88 block: -1; Beta2AR agonist: -7; NTR1 ag: 40; NTR1 ag conf: 5

How did O=C(NC1CCCC1)c1cc(COc2ccc3ncccc3c2)on1 do in these assays?
NOD2-RIPK2 inh: -6; A1 inh: 0; TLR9-MyD88 block: -6; Beta2AR agonist: -7; NTR1 ag: 1

Results for C=C(C(=O)O)C1CCC2(C)CCCC(C)(O)C2C1 (stereo not given) ?
NOD2-RIPK2 inh: -1; A1 inh: 0; TLR9-MyD88 block: 4; Beta2AR agonist: 1; NTR1 ag: -1

How did COc1cccc(C(C[N+](=O)[O-])c2c(C)[nH]n(-c3ccccc3)c2=O)c1 (stereo not given) do in these assays?
NOD2-RIPK2 inh: 7; A1 inh: 3; TLR9-MyD88 block: 5; Beta2AR agonist: 8; NTR1 ag: 51*; NTR1 ag conf: 4

What do the screens show for `Cc1cc(O)ccc1C1(c2ccc(O)cc2C)OC(=O)c2ccccc21`?
NOD2-RIPK2 inh: 2; A1 inh: 0; TLR9-MyD88 block: 15; Beta2AR agonist: 8; TLR4 MyD88 comp: 18; NTR1 ag: 6

How did CCOc1cc(/C=C2/C(=O)ON=C2C)ccc1OCc1ccc(F)cc1 do in these assays?
NOD2-RIPK2 inh: 1; A1 inh: 2; TLR9-MyD88 block: -4; Beta2AR agonist: 27; TLR4 MyD88 comp: 18; NTR1 ag: 57*; NTR1 ag conf: 64*

Results for CCOc1ccc(-c2[nH]ncc2-c2ccc(Cl)cc2)c(O)c1 ?
NOD2-RIPK2 inh: 16; A1 inh: 1; TLR9-MyD88 block: 14; Beta2AR agonist: -3; NTR1 ag: 55*; NTR1 ag conf: 6

Results for C#CCn1cc(/C=N/NC(=O)COc2cccc3cccnc23)c2ccccc21 ?
NOD2-RIPK2 inh: 0; A1 inh: 0; TLR9-MyD88 block: -9; Beta2AR agonist: -3; TLR4 MyD88 comp: -5; NTR1 ag: 2

How did O=C(Nc1ccc2c(c1)CN(C(=O)Nc1ccc(F)cc1)CC2)c1ccccn1 do in these assays?
NOD2-RIPK2 inh: -1; TLR9-MyD88 block: 4

Results for CN(c1ccccc1)c1nc(N)c([N+](=O)[O-])c(Nc2ccc(F)cc2)n1 ?
NOD2-RIPK2 inh: -11; A1 inh: 0; TLR9-MyD88 block: -13; Beta2AR agonist: 9; NTR1 ag: 13

What do the screens show for `COc1ccc(Nc2nc(N)c([N+](=O)[O-])c(NC3CCCCC3)n2)cc1`?
NOD2-RIPK2 inh: 6; A1 inh: -1; TLR9-MyD88 block: 0; Beta2AR agonist: 17; NTR1 ag: 46*; NTR1 ag conf: 15

How did CCOC(=O)/C(=C\c1cccc(O)c1)c1nc2sc(C)c(C)c2c(=O)[nH]1 do in these assays?
NOD2-RIPK2 inh: 13; A1 inh: 0; TLR9-MyD88 block: 5; Beta2AR agonist: 12; TLR4 MyD88 comp: -3; NTR1 ag: 43*; NTR1 ag conf: 51*

What do the screens show for `Oc1ccc(C[C@@H]2CNC(=S)N2CCCCC2CCCCC2)cc1`?
NOD2-RIPK2 inh: -7; A1 inh: 1; TLR9-MyD88 block: -6; Beta2AR agonist: -13; TLR4 MyD88 comp: -10; NTR1 ag: 44*; NTR1 ag conf: 32

How did CC(=O)c1cccc(Nc2nc(-c3sc(C)nc3C)cs2)c1 do in these assays?
NOD2-RIPK2 inh: 5; A1 inh: 1; TLR9-MyD88 block: -4; Beta2AR agonist: 28; NTR1 ag: 54*; NTR1 ag conf: 24

How did Cn1c(N)c(C(=O)COC(=O)c2cc(C3CC3)nc3ccccc23)c(=O)n(Cc2ccccc2)c1=O do in these assays?
NOD2-RIPK2 inh: 5; A1 inh: -1; TLR9-MyD88 block: 0; Beta2AR agonist: 7; TLR4 MyD88 comp: -5; NTR1 ag: 40*; NTR1 ag conf: 1

Results for COc1ccc(O)c(-c2cc(-c3cccc(Br)c3)n[nH]2)c1 ?
NOD2-RIPK2 inh: 4; A1 inh: 0; TLR9-MyD88 block: 2; Beta2AR agonist: 4; TLR4 MyD88 comp: 4; NTR1 ag: 55*; NTR1 ag conf: 16

Results for CCOC(=O)N1CCN(c2ncnc3c2[nH]c2ccc(F)cc23)CC1 ?
NOD2-RIPK2 inh: -5; A1 inh: 0; TLR9-MyD88 block: -2; Beta2AR agonist: -8; TLR4 MyD88 comp: -9; NTR1 ag: 3

Results for CC1CCC(NC(=O)CN(C)CC(=O)Nc2ccc(F)cc2)CC1 (stereo not given) ?
NOD2-RIPK2 inh: -5; A1 inh: 1; TLR9-MyD88 block: -5; Beta2AR agonist: -2; NTR1 ag: 0

What do the screens show for `CCCNc1cc(=O)n(C)c(=O)n1C`?
NOD2-RIPK2 inh: -8; A1 inh: 1; TLR9-MyD88 block: 4; Beta2AR agonist: 4; TLR4 MyD88 comp: 8; NTR1 ag: -1

How did COc1ccc2sc(-c3ccc(S(C)(=O)=O)cc3)c(C#CCO)c2c1 do in these assays?
NOD2-RIPK2 inh: 5; A1 inh: 1; TLR9-MyD88 block: 0; Beta2AR agonist: 17; NTR1 ag: 57*; NTR1 ag conf: 57*

How did CSc1nnc(NC(=O)C23CC4CC(CC(C4)C2)C3)s1 do in these assays?
NOD2-RIPK2 inh: 4; A1 inh: -1; TLR9-MyD88 block: 2; Beta2AR agonist: -7; NTR1 ag: 52*; NTR1 ag conf: 53*

Results for O=C(c1ccco1)N1CCN(Cc2nnnn2CC2CCCO2)CC1 (stereo not given) ?
NOD2-RIPK2 inh: -4; A1 inh: 0; TLR9-MyD88 block: -2; Beta2AR agonist: 3; TLR4 MyD88 comp: 5; NTR1 ag: 0

Results for O=c1cc(-c2ccc(O)cc2)oc2cc(O)c(C3OC(CO)C(O)C(O)C3O)c(O)c12 (stereo not given) ?
NOD2-RIPK2 inh: -7; A1 inh: 0; TLR9-MyD88 block: -2; Beta2AR agonist: 0; TLR4 MyD88 comp: -8; NTR1 ag: 41*; NTR1 ag conf: 52*

What do the screens show for `Cn1c2ccccc2c(=O)c2c(=O)n(Cc3ccco3)c(-c3ccc(C(C)(C)C)cc3)nc21`?
A1 inh: -1; NTR1 ag: 40*; NTR1 ag conf: 19

What do the screens show for `Cc1cccc(C(=O)O)c1NC(=O)c1ccc(F)cc1`?
NOD2-RIPK2 inh: 0; A1 inh: -1; TLR9-MyD88 block: 2; Beta2AR agonist: 2; TLR4 MyD88 comp: -9; NTR1 ag: -2
